Shiga inhibitor: A qHTS for Small Molecule Inhibitors of Shiga Toxin | Vero cells, Shiga toxin protein synthesis inhibition reporter | inhibition, % at 38.7 µM | 290,000 compounds, 9.2% hits; in the data active means inhibition mostly above about 28%, no sharp cut-off; inactive means mostly below about 43%
RE007 growth inh: qHTS Assay for Inhibitors of the HIV-1 protein Vpr | AID 651644, 2012 | Potency, µM (titrated, usually from 92.2 µM), actives largely listed as inhibitors | 360,000 compounds, 0.21% hits | S. pombe RE007 Vpr strain, BacTiter-Glo ATP luminescence, 24 h; active means well fitted falling curve with a large enough effect; inconclusive means small, poorly fitted or top-dose-only effect; inactive means no such curve, though single readings can be large or run the other way; further: nearly all actives have a fitted effect of over 50% in size
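Fission yeast RE007 carrying one integrated HIV-1 vpr copy, seeded at OD 0.01 in PMG+AL medium with 23 nL pinned compound. Grown 24 h at 30 degrees; viability read by BacTiter-Glo luminescence after 5 min.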
FBPA Giardia inh: qHTS Assay for Inhibitors of Fructose-1,6-bisphosphate Aldolase from Giardia Lamblia | 290,000 compounds, 0.71% hits | A8B2U2 | Potency, µM (series often up to 59.6 µM), usual class: inhibitors | purified Giardia FBPA; further: nearly all actives have a fitted effect of over 55% in size
Target sequence (A8B2U2 whole entry, looked up): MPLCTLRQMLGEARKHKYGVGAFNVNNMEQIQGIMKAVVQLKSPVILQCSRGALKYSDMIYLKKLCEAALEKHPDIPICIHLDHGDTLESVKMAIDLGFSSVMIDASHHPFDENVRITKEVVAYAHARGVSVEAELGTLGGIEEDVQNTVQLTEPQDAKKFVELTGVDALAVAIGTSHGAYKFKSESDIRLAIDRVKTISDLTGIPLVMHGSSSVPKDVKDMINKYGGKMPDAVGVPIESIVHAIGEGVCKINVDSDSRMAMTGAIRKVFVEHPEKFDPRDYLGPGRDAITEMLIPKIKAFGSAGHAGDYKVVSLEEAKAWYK
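40 nM FBPA preincubated 10 min at RT with compound (up to 57.5 uM final), then substrate plus GAPDH/TPI/NAD/arsenate coupling and diaphorase/resazurin added. Fluorescence read after 20 min at RT, 525/598 nm.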
LmPK inhibitor: qHTS Assay for Inhibitors of Leishmania Mexicana Pyruvate Kinase (LmPK); Q27686; purified LmPK, Kinase-Glo ATP luminescence, 1 h; Potency, µM (doses to about 57.5 µM), actives largely listed as inhibitors; 290,000 compounds, 0.37% hits
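ATP generated from ADP (0.1 mM) and PEP (0.5 mM) by 0.1 nM LmPK over 1 h at room temperature (pH 7.2 imidazole buffer) was detected by coupled luciferase luminescence. Values were normalized to uninhibited and no-enzyme wells.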
TbPYK inhibitor: qHTS of Trypanosoma Brucei Inhibitors. pyruvate kinase (Trypanosoma brucei), Q57TT1. TbPYK enzyme, Kinase-Glo Plus ATP luminescence, 45 min. Potency, µM (top dose mostly 76.8 µM), hits mostly inhibitors. 410,000 compounds, 0.12% hits. AID 624173, 2012; further: nearly all actives have a fitted effect of over 50% in size
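Activity of T. brucei pyruvate kinase was followed by Kinase-Glo Plus luminescence after the enzyme reacted 45 min at room temperature with 130 uM ADP (final) and substrate. Test compounds were added before ADP at multiple concentrations.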
CHX counter: Cycloheximide Counterscreen for Small Molecule Inhibitors of Shiga Toxin; cell reporter, cycloheximide protein synthesis inhibition counterscreen; max response, %; 300,000 compounds, 12% hits; AID 2314, 2010; in the data active means max response mostly above about 13%, no sharp cut-off; inactive means mostly below about 14%; further: read at 38.3 µM for the half of the compounds with a filed dose
Hits are given with their value; i = inactive; ? = inconclusive; nt = no result shown; [ ] = another dose, or the depositor's remark. The sample as a whole holds a higher share of hits than the screen did. Unless noted, the call rests on the fitted dose curve; in most records, active means well fitted curve in the direction sought with a large enough effect; inconclusive means small, poorly fitted or top-dose-only effect, or another doubt; inactive means no such curve, though single readings can be large; an effect the other way counts as inactive or inconclusive.

SMILES	Shiga inhibitor	RE007 growth inh	FBPA Giardia inh	LmPK inhibitor	TbPYK inhibitor	CHX counter
O=C(NC1CC1)C1=C[C@H](c2ccc(C(F)(F)F)cc2)C[C@H](OCc2ccc(CO)cc2)O1	28	i	i	i	i	24
COc1ccc2c(c1)cc1c(=O)n(CC(=O)NC3CCCCC3)nc(C)n12	nt	nt	nt	nt	i	nt
Cn1c(=O)c2ncn(CC(=O)Nc3ccc(N4CCOCC4)cc3)c2n(C)c1=O	i	i	i	i	i	i
COc1ccc(Nc2nccc(-c3ccc(C#N)cc3)n2)cc1	i	i	i	i	i	i
O=C(/C=C/c1cccc(F)c1)N1CCc2ccccc21	102	i	i	i	i	65
O=S(=O)(NCCc1ccc2c(c1)OCCO2)c1cccs1	i	i	i	i	i	18.8
COc1ccc(/C=N/Nc2nc(Nc3ccccc3)nc(N3CCCCC3)n2)cc1OC	146.7	i	i	i	i	34.2
Oc1ccccc1N1CCN(c2ccc3ccccc3n2)CC1	101.6	?	i	i	i	41.6
CC(C)OC(C)C	i	nt	i	nt	nt	i
CCOC(=O)c1c(N)sc(C(=O)OCCOC)c1C	59.2	i	i	i	i	34.7
CCN(CC)C(=O)Cn1c(=O)c2ccccc2n2c(=S)sc(-c3cccc(C)c3)c12	i	nt	i	i	i	i
COc1cc(-c2noc(C)c2C#Cc2ccc(N)cc2)cc(OC)c1OC	i	i	i	i	i	14.1
COc1cccc(C(=O)Nc2cc3cc(OC)ccc3oc2=O)c1	nt	nt	nt	nt	i	nt
CCOC(=O)/C=C(/C)N1N=C(c2ccc(OC)cc2)CC1c1cccc([N+](=O)[O-])c1 (configuration not stated)	113	i	i	i	i	46
CC(C)c1ccc(NC(=O)CSc2nc3ncccc3[nH]2)cc1	i	i	i	i	i	19
COc1ccc(-n2nnnc2C2CCN(S(=O)(=O)c3ccc(C)cc3)CC2)cc1	nt	nt	nt	nt	i	nt
COc1ccc(NC(=O)C2COc3ccccc3C2)cc1Cl (configuration not stated)	nt	nt	nt	nt	i	nt
CCSc1nnc(NC(=O)c2cccnc2Cl)s1	54	i	i	i	i	28
CC(C)c1ccc(C(=O)NN2C(=O)C3CCCCC3C2=O)cc1 (configuration not stated)	96.3	i	i	i	i	49.8
Cc1cccc(NC(=O)CCN2CCCC(C)C2)c1 (configuration not stated)	i	i	i	i	i	i
COc1ccc(/C(C)=N/NC(=O)c2cccc(S(=O)(=O)N3CCCC3)c2)c(O)c1	nt	i	nt	nt	i	nt
CCCOc1ccc(N2C(=O)CC(N(O)c3ccccc3)C2=O)cc1 (configuration not stated)	113	i	i	i	i	i
O=C1CCN(CCc2ccccc2)CCN1[C@H](CO)c1ccccc1	i	i	i	i	i	i
Cc1ccc(C)c(NS(=O)(=O)c2cc3c(cc2C)n(C)c(=O)c(=O)n3C)c1	nt	nt	nt	nt	i	nt
Cn1c(=O)n(C)c2cc(N3CCCCC3)c(NC(=O)c3c(F)cccc3F)cc21	nt	nt	nt	nt	i	nt
SMILES	Shiga inhibitor	RE007 growth inh	FBPA Giardia inh	LmPK inhibitor	TbPYK inhibitor	CHX counter
CC1O[C@@H](O[C@@H]2C(O)C[C@H](O[C@@H]3C(O)C[C@@H](OC4CC[C@@]5(C)C6CC[C@]7(C)C(C8=CC(=O)OC8)CC[C@@]7(O)C6CC[C@@H]5C4)OC3C)OC2C)CC(O)[C@H]1O (some centres not stated)	nt	nt	i	nt	nt	nt
COc1cccc(Oc2ccc(C(F)(F)F)cc2NC(=O)CCc2nc3ccccc3c(=O)[nH]2)c1	55	i	nt	i	i	43
CCCc1ccc(-c2cc(C(=O)NCCc3ccc(S(N)(=O)=O)cc3)c3ccccc3n2)cc1	95	i	i	i	i	54
COc1ccc(-c2nc(SC)n(S(=O)(=O)c3ccccc3)n2)cc1	96.0	i	i	i	i	27.9
COc1ccc(CNC(=O)c2ccc3c(c2)nc2n3CCCCC2)c(OC)c1	nt	nt	nt	nt	i	nt
O=C(NCCc1ccccc1)c1ccc([N+](=O)[O-])cc1	i	i	nt	i	i	i
NS(=O)(=O)c1ccc(CNC(=O)c2ccc3ccccc3n2)cc1	i	i	i	i	i	i
Cc1cc(NCCCn2ccnc2)n2ncc(-c3ccc(Cl)cc3)c2n1	83	i	i	i	i	40
COc1ccc(N2C(=S)N(C(=O)c3ccccc3)C(=Nc3ccccc3)C2=Nc2ccccc2)cc1	nt	?	nt	nt	i	nt
COc1cc2c(=O)n(Cc3ccccc3Cl)c(=O)n(CC(=O)Nc3ccc(C)c(C)c3)c2cc1OC	nt	nt	nt	nt	i	nt
Cc1cccc(N2CCN(C(=O)CCc3c(C)nc4c(c3C)c(=O)n(C)c(=O)n4C)CC2)c1C	nt	nt	nt	nt	i	nt
Cc1ccc(C)c(S(=O)(=O)N/N=C/c2ccc(N3CCOCC3)cc2)c1	i	i	i	i	i	i
CCn1c(NCc2ccco2)nc2ccccc21	i	i	i	i	i	i
CCCOc1ccc2ccccc2c1/C=C1\SC(=O)NC1=O	nt	i	?	i	i	i
O=C(NNC(=O)C1C2CCC(C2)C1C(=O)O)c1ccc(Br)o1 (configuration not stated)	76.4	nt	i	i	nt	42.0
CCN1C(=O)S/C(=C/c2cn(C)c3ccccc23)C1=O	44	i	i	i	i	27
CC(C)c1ccc(-n2nnnc2SCc2nc(N)nc(N)n2)cc1	nt	i	nt	nt	i	nt
COc1ccc(C(=O)c2sc(Nc3ccccc3F)nc2N)cc1	86	i	i	i	i	41
Nc1nc(-c2ccc3c(c2)OCCO3)cs1	78.6	i	i	i	i	49.8
OC(c1ccccc1)(c1nc(-c2cccc(F)c2)cs1)C(F)(F)F (configuration not stated)	nt	i	nt	nt	i	nt
Cc1ccc(S(=O)(=O)N(CC(=O)NCc2ccccc2Cl)C(=O)N2CCN(C)CC2)cc1	nt	i	nt	nt	i	nt
O=C(O)c1cccc(NC(=O)c2ccc(Cl)c(S(=O)(=O)N3CCCCCC3)c2)c1	101	i	i	i	i	50
O=C(NCc1ccco1)c1sc2cc(F)ccc2c1Cl	86	i	i	i	i	39
COc1ccc(CN2CCn3ncc(C(=O)Nc4ccccc4)c3C2=O)cc1	52	i	i	i	i	32

Screening data: PubChem BioAssay, National Center for Advancing Translational Sciences (NCATS)
